Laboratory results: the supplement of paper PMC10515830
Counter-ions that a name gives are not always drawn.

Experiments:
Conditions in all cases: 10 µM; exposure time 6 h
[1] = tested on: Danio rerio larvae (5 dpf); assay: difference in excitability vs DMSO (percentage points); higher = more excitable than DMSO
In short: (§1)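 Wild-type 5 dpf zebrafish larvae in 96-well plates were given 100 µL egg water containing library compound at 10 µM final for 6 h. After 3 h of exposure, plates at 28.5 ℃ were photographed every 6 s during a 3-h programme of moving lines and 100 ms, 400Hz tones. Z-LaP Tracker (a DeepLabCut model) quantified each behaviour, averaged over 48 larvae per compound. Values are the compound mean minus the DMSO-vehicle control, in percentage points.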

[2] = tested on: Danio rerio larvae (5 dpf); assay: difference in startle response vs DMSO (percentage points); higher = stronger startle than DMSO
In short: as §1

[3] = tested on: Danio rerio larvae (5 dpf); assay: difference in activity during first hour vs DMSO (percentage points); higher = more activity than DMSO
In short: as §1

[4] = tested on: Danio rerio larvae (5 dpf); assay: difference in habituation to acoustic stimuli vs DMSO (percentage points); higher = more habituation than DMSO
In short: as §1

[5] = tested on: Danio rerio larvae (5 dpf); assay: difference in combined optomotor response to red, green and blue moving lines vs DMSO (percentage points); higher = stronger optomotor response than DMSO
In short: as §1

| Compound | difference in excitability [1] | difference in startle response [2] | difference in activity during first hour [3] | difference in habituation to acoustic stimuli [4] | difference [5] |
| --- | --- | --- | --- | --- | --- |
| Nc1nc(CC(=O)Nc2ccc(CCNC[C@H](O)c3ccccc3)cc2)cs1 [Mirabegron] | 15.7 | -0.811 | 3.64 | -4.56 | 3.08 |
| CC(N)C12CC3CC(CC(C3)C1)C2 (stereo not given) [Rimantadine (hydrochloride)] | 3.64 | -0.673 | -3.58 | 3.17 | -3.34 |
| O=c1ccn([C@@H]2O[C@H](CO)[C@@H](O)[C@H]2O)c(=O)[nH]1 [Uridine] | -2.47 | -2.07 | 11.4 | -2.41 | 1.41 |
| CC#CCC(C)[C@H](O)/C=C/[C@@H]1[C@H]2C/C(=C/CCCC(=O)O)C[C@H]2C[C@H]1O (stereo not given in full) [Iloprost] | -3.4 | -1.91 | 1.64 | -1.61 | 1.64 |
| CC(=O)O[C@H]1C[C@@H]2CC[C@@H]3[C@H](CC[C@@]4(C)[C@H]3C[C@H]([N+]3(C)CCCCC3)[C@@H]4OC(C)=O)[C@@]2(C)C[C@@H]1N1CCCCC1 [Vecuronium (bromide)] | 11.8 | -0.798 | -6.01 | 3.25 | -1.83 |
| OC[C@H]1NC[C@H](O)[C@@H](O)[C@H]1O [1-Deoxygalactonojirimycin (hydrochloride)] | 1.33 | 1.49 | 16.8 | 3.98 | 3.06 |
| Cc1c2oc3c(C)ccc(C(=O)N[C@@H]4C(=O)N[C@H](C(C)C)C(=O)N5CCC[C@H]5C(=O)N(C)CC(=O)N(C)[C@@H](C(C)C)C(=O)O[C@@H]4C)c3nc-2c(C(=O)N[C@@H]2C(=O)N[C@H](C(C)C)C(=O)N3CCC[C@H]3C(=O)N(C)CC(=O)N(C)[C@@H](C(C)C)C(=O)O[C@@H]2C)c(N)c1=O [Actinomycin D] | 5.1 | -6.8 | 6.02 | 4.18 | -0.162 |
| CS(=O)(=O)c1cccc(C[C@H](NC(=O)c2c(Cl)cc3c(c2Cl)CCN(C(=O)c2ccc4ccoc4c2)C3)C(=O)O)c1 [Lifitegrast] | 5.68 | 2.04 | 16.5 | 0.0295 | 7.02 |
| CC1(C)O[C@@H]2C[C@H]3[C@@H]4C[C@H](F)C5=CC(=O)C=C[C@]5(C)[C@H]4[C@@H](O)C[C@]3(C)[C@]2(C(=O)CO)O1 [Flunisolide] | 4.3 | -3.48 | 6.73 | 1.9 | 3.28 |
| CCCc1c2oc(C(=O)O)cc(=O)c2cc2c(=O)cc(C(=O)O)n(CC)c12 [Nedocromil (sodium salt)] | -1.27 | 3.78 | -6.98 | 7.47 | -2.49 |
| O=C(O)c1cc(-c2ccc(F)cc2F)ccc1O [Diflunisal] | 1.22 | 5.89 | 15.2 | -3.92 | 6.8 |
| O=S(=O)(O)CCS [Mesna] | -4.43 | 2.29 | 12.8 | -1.88 | 6.5 |
| O=C1CN2Cc3c(ccc(Cl)c3Cl)N=C2N1 [Anagrelide (hydrochloride)] | 11.5 | -3.44 | -9.48 | 7.77 | 3.07 |
| NCCS [Cysteamine (hydrochloride)] | 4.79 | 3.78 | 3.89 | 0.254 | 14.5 |
| CCOc1ccccc1OCCN[C@H](C)Cc1ccc(OC)c(S(N)(=O)=O)c1 [Tamsulosin (hydrochloride)] | 25.5 | 3.47 | -3.28 | 1.9 | 1.52 |
| NS(=O)(=O)c1cc(C2(O)NC(=O)c3ccccc32)ccc1Cl (stereo not given) [Chlorthalidone] | -10 | 0.0654 | 5.83 | 3.4 | -3.83 |
| C[C@@H](Oc1cc(-c2cnn(C3CCNCC3)c2)cnc1N)c1c(Cl)ccc(F)c1Cl [(R)-Crizotinib] | 11.1 | -4.49 | -3.18 | 0.409 | -0.753 |
| CN1CCCC(n2nc(Cc3ccc(Cl)cc3)c3ccccc3c2=O)CC1 (stereo not given) [Azelastine (hydrochloride)] | 19.9 | 1.87 | -5.88 | -2.38 | 3.47 |
| Cc1ccc(N(CC2=NCCN2)c2cccc(O)c2)cc1 [Phentolamine (mesylate)] | -0.363 | 0.261 | 20 | 5.59 | -2.55 |
| OC(CCN1CCCCC1)(c1ccccc1)C1CC2C=CC1C2 (stereo not given) [Biperiden (hydrochloride)] | 9.71 | -7.39 | -0.127 | -10.7 | -2.85 |

| Compound | difference in excitability [1] | difference in startle response [2] | difference in activity during first hour [3] | difference in habituation to acoustic stimuli [4] | difference [5] |
| --- | --- | --- | --- | --- | --- |
| C[C@]12C=CC(=O)N[C@@H]1CC[C@@H]1[C@@H]2CC[C@]2(C)[C@@H](C(=O)Nc3cc(C(F)(F)F)ccc3C(F)(F)F)CC[C@@H]12 [Dutasteride] | 18.8 | -0.713 | 22.4 | -8.39 | -3.79 |
| CCS(=O)(=O)N1CC(CC#N)(n2cc(-c3ncnc4[nH]ccc34)cn2)C1 [Baricitinib] | 7.57 | -3.92 | 10.9 | -5.36 | 5.99 |
| CC(=O)CC(c1ccccc1)c1c(O)c2ccccc2oc1=O (racemic) [(±)-Warfarin] | 7.35 | -1.45 | -0.141 | -3.9 | -1.34 |
| Cc1ccc(Nc2nccc(N(C)c3ccc4c(C)n(C)nc4c3)n2)cc1S(N)(=O)=O [Pazopanib] | 3.47 | -4.32 | -7.88 | 0.185 | 1.79 |
| CC(=O)O[C@]1(C(C)=O)CC[C@H]2[C@@H]3C=C(C)C4=CC(=O)CC[C@]4(C)[C@H]3CC[C@@]21C [Megestryl Acetate] | 20.8 | -4.3 | 4.4 | -8.79 | -10.8 |
| C[C@@H]1CCN(C(=O)CC#N)C[C@@H]1N(C)c1ncnc2[nH]ccc12 | -2.24 | -4.49 | -6.58 | -6.59 | 6.98 |
| OCCOCCN1CCN(C2=Nc3ccccc3Sc3ccccc32)CC1 [Quetiapine (hemifumarate)] | -1.54 | -3.79 | 16.8 | -4.99 | 10.6 |
| CCOc1cc([C@@H](CS(C)(=O)=O)N2C(=O)c3cccc(NC(C)=O)c3C2=O)ccc1OC [Apremilast] | 0.408 | 3.1 | -6.82 | -0.561 | -3.01 |
| CC1=C(/C=C/C(C)=C/C=C/C(C)=C/C(=O)O)C(C)(C)CCC1 [all-trans Retinoic Acid] | 7.11 | -8.47 | -4.15 | -13.5 | 6.48 |
| C[C@H](Cc1cc2c(c(C(N)=O)c1)N(CCCO)CC2)NCCOc1ccccc1OCC(F)(F)F [Silodosin] | 15.3 | 3.54 | 3.31 | -5.47 | 4.97 |
| C=CC[C@@H]1/C=C(\C)C[C@H](C)C[C@H](OC)[C@H]2O[C@@](O)(C(=O)C(=O)N3CCCC[C@H]3C(=O)O[C@H](/C(C)=C/[C@@H]3CC[C@@H](O)[C@H](OC)C3)[C@H](C)[C@@H](O)CC1=O)[C@H](C)C[C@@H]2OC | 27 | -6.28 | 5.28 | -10.2 | -13.7 |
| CCCCCCCCCCCCCCCCCCCCCCO [Docosanol] | 3.23 | 1.61 | -0.528 | -2.06 | 0.854 |
| C[C@H]1c2cccc(O)c2C(=O)C2=C(O)[C@]3(O)C(=O)C(C(N)=O)=C(O)[C@@H](N(C)C)[C@@H]3[C@@H](O)[C@@H]21 [Doxycycline (hyclate)] | 12.8 | 3.11 | 5.72 | 7.01 | -0.304 |
| COc1ccc2[nH]c([S+]([O-])Cc3ncc(C)c(OC)c3C)nc2c1 (stereo not given) [Omeprazole] | 14.6 | -0.657 | -0.859 | 0.506 | 5.66 |
| O=C(O[C@@H]1C[C@@H]2C[C@H]3C[C@H](C1)N2CC3=O)c1c[nH]c2ccccc12 [Dolasetron] | 10.9 | -3.55 | 2.6 | 7.35 | 6.71 |
| CC[C@@H](CO)NCCN[C@@H](CC)CO [Ethambutol (hydrochloride)] | 2.65 | 1.19 | 7 | 4.16 | -3.67 |
| CN[C@H]1CC[C@@H](c2ccc(Cl)c(Cl)c2)c2ccccc21 [Sertraline (hydrochloride)] | 8.65 | 9.23 | -22.3 | -4.17 | -15.1 |
| Clc1ccc(COC(Cn2ccnc2)c2ccc(Cl)cc2Cl)cc1 (stereo not given) [Econazole (nitrate)] | 7.22 | -9.26 | -22.1 | -11.9 | -16.9 |
| C[n+]1ccccc1/C=N/O [Pralidoxime (chloride)] | 1.97 | -3.28 | 6.01 | 2.57 | 1.74 |
